Assays:
Assay in all cases: PBM binding z-score (relative to random genomic background probes); higher = stronger binding; sequences stand for … in GC…GCGATTGACAGCGTAGAATGAAGG
[1] = test system: RARb homodimer (NR concentration 270 nM)
Summary of the method: (§1)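 Ligand-free nuclear receptor dimers were bound for 1 h to custom Agilent 4×180K protein-binding microarrays. Detection used antibodies against each partner (one per run). Binding z-scores rest on regression-normalized fluorescence, with random background probes as the reference.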

[2] = test system: RARg:RXRa (NR concentration 270 nM, RXRa partner concentration 90 nM)
Summary of the method: as §1

[3] = test system: RARg homodimer (NR concentration 270 nM)
Summary of the method: as §1

[4] = test system: RXRa DBDmut IVT, anti-RXR (DBD mutation: RXRa K156A/R161A, NR concentration 90 nM)
Summary of the method: as §1

[5] = test system: RXRa homodimer (NR concentration 180 nM)
Summary of the method: as §1

[6] = test system: THRa:RXRa (NR concentration 90 nM, RXRa partner concentration 90 nM)
Summary of the method: as §1

[7] = test system: THRa homodimer (NR concentration 90 nM)
Summary of the method: as §1

[8] = test system: VDR:RXRa (NR concentration 270 nM, RXRa partner concentration 90 nM)
Summary of the method: as §1

[9] = test system: VDR homodimer (NR concentration 270 nM)
Summary of the method: as §1

Sequence	PBM binding z-score [1]	PBM binding z-score [2]	PBM binding z-score [3]	PBM binding z-score [4]	PBM binding z-score [5]	PBM binding z-score [6]	PBM binding z-score [7]	PBM binding z-score [8]	PBM binding z-score [9]
CCGATTGGGGCAGAAAGGTTACCATACCATCCGG	2.03	1.61	1.25	-0.405	1.75	0.945	-0.567	0.707	-0.225
CCAGACAGGTGAAATGTAACTCAGTCTGGTACGC	-0.215	0.487	0.478	0.261	0.624	0.0453	-0.307	0.0659	-0.0884
CCTGACGGGTCACTCCAGGTTATAGCATCGGAGT	2.89	3.82	3.7	1.04	3.59	5.04	0.311	3.46	1.27
CCCACTGGGGCATAAGGTTACCATAAGCCAGCCC	1.49	1.56	1.09	-1.4	1.07	1.92	1.01	-0.113	-0.364
GCAGACAGGTGTAACGCAGGTAACTCAGGGTGGC	-0.771	-0.375	-0.631	-0.861	-0.21	0.816	-0.935	-0.647	-0.598
ATCGAAAGGTCGTGAGGTGAGTATGCAGAAAGGC	3.26	4.63	4.17	1.02	5.27	3.56	1.71	3.57	0.782
GGAACGAGGGCAAAGTTGAAAGCATCTGTCGACG	1.51	2.59	1.86	2.79	2.88	1.59	-0.341	1.76	0.999
ATATGTAGATTATCGGGTCATTCAGTTTGCGCAT	2.3	1.94	1.35	1.21	2.45	3.14	2.5	4.87	4.05
TCTCGGTGGACACGAAGGTCAGAGCTTTCCAGAG	3.04	2.19	1.97	0.131	1.55	1.39	-0.0519	1.02	-0.0711
AGAACGAGGGCACGCTGAGTTGCTAGCAGAGTAG	0.875	1.48	1.95	1.69	1.1	1.51	-0.328	1.18	1.42
CTACCAAGGTGAACATGGTCGTTGATTACTATTC	1.25	1.06	1.14	0.571	0.87	2.25	1.03	1.18	-0.0794
CCTACTGGGCCAAAGTCATTGATCAGTCAAAGCA	-0.0618	-0.124	-0.109	-0.332	-0.525	-0.226	-0.645	-0.45	-0.635
TAGCCTAGGTCAAGGGCCAGTATACCACGCGAAC	3.4	4.09	4.75	0.34	3.58	2.78	0.832	1.6	0.272
TATATAGGGTCAAAGGCCAGAGTACGAATGTCGA	3.73	5.52	5.07	3.21	6.74	3.92	1.41	4.75	2.45
GCTAGTTGGTCAGTAAAAGGTCACACAGCGGTCG	4.98	5.92	5.1	0.686	5.48	3.67	1.78	3.95	2.18
ATCTCTAGGTAAAAGTTTAGTGAATCCCGAGGAT	0.137	0.438	0.614	-0.116	0.318	0.379	0.343	0.124	0.554
ATCGAAAGGTTGTGAGGTGAGTATACAGAAAGGC	1.22	1.14	1.19	-0.0955	1.24	2.23	1.49	0.652	0.162
TCTTGTAGATCAAGCAGGTTAGGAAAGCCTGAGT	0.012	-0.289	-0.589	0.37	-0.0446	0.0299	-0.467	0.203	0.231
CCGACTGGGGCAGAAAGGTTAGCATACCATCCGG	1.74	0.906	0.862	-0.65	0.988	0.31	-0.682	0.00712	-0.346
ACAAGCAGGCCAAGGGTCACTCAAGATTAGTCCG	3.85	4.28	4.23	0.479	4.21	2.67	0.327	2.94	0.958
CCAGACAGGTGAGAAGGGAACTCAGCCTCGATTA	0.237	-0.0873	0.115	0.063	0.0773	0.215	0.0826	-0.443	-0.25
TCTTTTAGATCAACAGGAGGTTAAGAAAGATCGA	0.623	1.24	0.914	1.31	1.48	1.08	-0.0396	0.982	-0.0983
TAGCCTAGGTAATGCGGGCCAGTATAGTGTCGGC	-0.521	-0.6	-0.559	-1.3	-0.499	-0.418	-0.74	-0.839	-0.784
TCATATAGGTAAACAGGGGAAAGTCCGTAAGTTA	0.507	0.245	0.0765	1.97	0.978	0.404	0.286	1.06	0.312

Sequence	PBM binding z-score [1]	PBM binding z-score [2]	PBM binding z-score [3]	PBM binding z-score [4]	PBM binding z-score [5]	PBM binding z-score [6]	PBM binding z-score [7]	PBM binding z-score [8]	PBM binding z-score [9]
CGACCGAGGGCATGAGTTGATAGCAAATGCCGAT	0.812	1.35	1.89	1.81	0.547	1.01	-0.126	1.3	1.48
TAGCATAGGTCATTGGGCCAGTATAGTACGCATC	3.23	4.88	4.65	1.58	4.77	2.29	-0.526	3.27	0.622
TCTTGTAGATCAAAGGGTAAGAAAGCCGAAGCCT	-0.068	0.11	-0.178	0.629	0.585	-0.022	-0.878	0.126	-0.525
ACAGACAGGTGAGCGAAGGTAACTCAGCTGGACG	0.0254	0.199	0.463	-0.651	0.258	1.74	-0.377	-0.641	-0.771
TCTAGTTGGTCAATGGTCACACACTCGAAATGCG	1.54	1.02	1.31	1.16	0.996	0.262	0.437	0.851	0.178
CGTCCACGGTCAGCAGGTCAGTGAAAGCGACGTG	3.48	2.99	3.3	0.0347	0.719	1.22	-0.0318	0.107	-0.234
CGTCCAAGGTCAAAGGTCAGTTAAGAGATGACGG	5.64	8.47	7.74	3.83	9.85	5.11	2.91	6.49	3.63
AGAATGTGGTTATACGTAGATCAGGGAAGAAAGT	0.494	0.184	0.305	0.187	-0.0859	0.207	0.0442	0.0519	-0.179
TCGAGTAGGTTCCCAATGGGGCATTCAGCTTTCT	-0.191	-0.766	-0.954	0.269	-0.493	-0.435	-0.628	-0.37	-1.15
TCATATAGGTAACACAGGTGAAAGTCGGCATCTA	1.12	1.13	0.999	1.73	1.55	1.36	0.518	1.49	0.493
CCTTACGGGTCATTGACAGGTTATAGCATTTGGA	3.04	5.75	3.8	2.9	5.07	2.91	0.494	4.11	1.67
CCTAGTTGGTCAGGAGGGCACACACCGGATATGA	1.73	1.52	1.53	-0.604	0.657	0.623	0.029	0.458	0.549
CAAACTAGGACAAAGGTCAAAGTCGAGCCAACCA	4.67	6.7	5.88	2.3	7.22	4.13	1.18	4.93	2.51
CCTAGCAGGCCAGGGTCAGTCAAGCATTTCGCTT	2.16	2.07	1.85	-0.296	1.65	1.75	0.116	0.634	0.172
TCGAGTAGGATAGGGGCATTCAGAATGGCGTCGA	0.241	-0.218	-0.225	0.0984	0.155	0.209	-0.171	-0.000288	0.237
TCATATAGGTAATACAGGTGAAAGTTGGCATCTA	0.923	1.02	0.788	1.86	1.69	1.19	0.467	1.46	0.572
TGAATGAGGTTATAAGATCATGGAACGTTGCAAA	0.204	1.76	0.935	0.832	2.42	1.71	0.0513	1.44	0.42
CGTCAAAGTTCAAGGTAACGTGACAGAAAGCAGC	3.72	5.21	5.97	4.54	4.26	2.99	1.08	3.71	3.04
CCAGACAGGTGAAAGGTAAATCAGTCTGGTACGC	0.653	1.04	0.721	-0.121	1.85	0.832	-0.308	0.701	0.0909
GCATGTAGGTAATACAAGGTGAAAGTCCGATTGT	0.748	0.359	0.236	-0.332	0.495	3.96	0.81	0.342	-0.301
CGTCCAAGGTCAGCAAGTCAGTGAAAGCGACGTG	3.99	5.01	6	2.5	4.02	3.42	1.67	2.93	1.03
TGAATGAGGTTAAAGTTCAGGGAACGTGGCGTCG	3.35	4.76	2.66	1.93	6.97	3.63	0.772	4.37	2.62
CAAACTAGGTCGAAGGTCAAAGTCGAGCCAACCA	3.79	5.7	4.29	1.85	6.86	3.5	0.693	4.45	1.71
CCGACTGGGGCAAGGTTACCACAACGCACAGCCA	1.53	1.13	1.45	-0.491	1.12	1.31	0.612	0.188	-0.211

Reference: the supplement of paper PMC6555819
